Data on 97 compounds can be found in PubChem BioAssay AID1626 (SRMLSC, 2009).

Several values for one entry are separate records, joined by “and”; a condition that tells them apart may be missing. Identical values can stand only once. About 2,000 (0.91%) of roughly 220,000 compounds were called active. Another 2% or so got no clear call; they are omitted. Rule as the data show it: inconclusive = inhibition above about 80% without an active follow-up result; inactive = below that; test concentration not stated here. These entries were drawn from the full list. Potency and affinity values are given separately.

A short description of the test: M. tuberculosis H37Rv growth inhibitors, H37Rv strain (AID 1626).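 Also: bacteria incubated seven days before Alamar blue readout; 0% = bacteria only wells and 100% = bacteria with antibiotic wells.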 To be noted: hits give high values, concentration not given here.
Usually inhibition stands for the relative decrease from the control value, in per cent. For the compound `O=C(Nc1nnc(-c2ccncc2)o1)c1ccccc1F`, the inhibition is 1.42% (inactive).

Take `O=C(Nc1nnc(-c2ccc(Cl)cc2)o1)Nc1ccccc1Cl`: the inhibition was -6.02% (inactive). As to `COc1ccccc1C(=O)NNC(=O)c1ccc(Cl)cc1`, the inhibition was 0.09% (inactive). For the compound `COc1cccc(-c2nnc(NC(=O)C(C)C)o2)c1`, the inhibition is 59.4% (inactive).

Turning to `COc1cccc(-c2nnc(NC(C)=O)o2)c1`, the inhibition was 7.53% (inactive). In the case of `COc1ccccc1C(=O)Nc1nnc(-c2ccc(F)cc2)o1`, the inhibition is 9.06% (inactive). To `Cc1ccc(-c2csc3nc(-c4ccncc4)[nH]c(=O)c23)cc1` belongs 3.27% (inactive); to `Cc1cccc(N2CCN(C(=O)Cn3cccc3)CC2)c1C`, 3.88% (inactive); to `Cc1ccc(/C=N/N2CCN(Cc3ccccc3)CC2)s1`, -23% (inactive). To `COc1ccc(C2=NOC(C)(c3nnc(-c4ccc(F)cc4)o3)C2)cc1` (configuration not stated) belongs -6.66% (inactive); to `Cc1ccc(CC2CC(=O)N(c3ncccn3)C2=O)cc1` (configuration not stated), -1.69% (inactive). On to `Cc1ccc(CC2C(=O)N(c3ncccn3)C(=O)C2C)cc1` (configuration not stated), for which the inhibition was -0.53% (inactive). To `Cc1cccc(CC2CC(=O)N(c3ncccn3)C2=O)c1` (configuration not stated) belongs -7.53% (inactive). Turning to `CNc1ncc(Cc2ccccc2)s1`, the inhibition is 14.7% (inactive). For `Cc1ccc(Cc2cnc(N3C(=N)SC(c4ccccc4)C3=O)s2)cc1` (configuration not stated), the inhibition is 1.22% (inactive).

`N#CCC(=O)Nc1ncc(Cc2ccccc2Cl)s1`: the inhibition is 5.63% (inactive). Consider `O=C(CSc1nnnn1-c1ccccc1)Nc1ncc(Cc2ccccc2Cl)s1`, for which the inhibition is 0.66% (inactive). Turning to `Cc1cccc(Cc2cnc(NC(=O)c3ccc(C)o3)s2)c1`, the inhibition was 21.9% (inactive). To `CCCn1c(=S)[nH]c2cc(C(=O)N3CCc4ccccc4C3)ccc2c1=O` belongs -2.54% (inactive); to `CC(C)(C)OC(=O)N1CC(O)CC1C(=O)OCC(=O)c1ccccc1` (configuration not stated), -11.3% (inactive); to `CC(O)CNC(=O)Cc1cc(=O)[nH]c(=O)[nH]1` (configuration not stated), -2.41% (inactive).

As for `Cc1ccc2cc(CCNC(=O)C(C)(C)C)c(=O)[nH]c2c1`, the inhibition was 4.44% (inactive).

As to `Cc1nn(C)cc1CN1CCC(CO)(CCOc2ccccc2)CC1`, the inhibition is -0.32% (inactive).

Take `Cc1ccc(CNC(=O)C2CNc3cc(C)ccc3O2)cc1` (configuration not stated): the inhibition is 11.1% (inactive). With `CC(C)CN(CCCNC(=O)CN1C(=O)COc2ccc(S(=O)(=O)N3CCCC3)cc21)CC(C)C` the figure was -2.35% (inactive); with `CNC(=O)/C(C#N)=C\c1ccc(CNS(=O)(=O)c2ccccc2)o1`, -2.69% (inactive); with `CSc1nc(C)c2c(n1)N(c1ccc(F)cc1)CC2`, 5.51% (inactive). As for `COc1ccc(N2CCc3c(C)nc(SC)nc32)cc1`, the inhibition is 11% (inactive).

As to `CC(C)(C)OC(=O)NCCc1nnc(SCc2cccc(Cl)c2)o1`, the inhibition was 13.5% (inactive). Take `Cc1nc2nc(N)nn2c(C)c1C/C=C/c1ccccc1`: the inhibition was -9.36% (inactive). To `Cc1nc2nc[nH]n2c(=O)c1C/C=C/c1ccccc1` belongs -3.13% (inactive). For `Cc1ccnc(NC(=O)CCC(=O)N(CC(=O)NCc2ccccc2)Cc2cccs2)c1`, the inhibition is 6.51% (inactive). With `Cc1cc2nccc(-c3ccncc3)n2n1` the figure was 2.36% (inactive); with `N#CCC1c2ccccc2CCN1C(=O)Nc1ccc(Cl)cc1` (configuration not stated), -4.15% (inactive). Regarding `N#CCC1c2ccccc2CCN1C(=O)Nc1cccc(C(F)(F)F)c1` (configuration not stated), the inhibition is -1.17% (inactive). Consider `C=CCN=C1SCC(=O)N1S(=O)(=O)c1ccccc1`, for which the inhibition is 6.81% (inactive).

For `Cc1ccn2c(CNC(C)CCn3cccn3)c(C(=O)N3CCCCCC3)nc2c1` (configuration not stated), the inhibition is -0.19% (inactive). With `Cc1nc(N2CCC(C)CC2)c2oc3ccccc3c2n1` the figure was 10% (inactive); with `COc1ccccc1N1CCN(c2ncnc3c2oc2ccccc23)CC1`, -5.65% (inactive); with `Cc1nc(N2CCN(Cc3nc4ccccc4[nH]3)CC2)c2oc3ccccc3c2n1`, -2.88% (inactive). For the compound `Cc1nc(N2CCOCC2)c2oc3ccccc3c2n1`, the inhibition was -2.79% (inactive). Consider `CN(CC(=O)Nc1ccccn1)S(=O)(=O)c1ccc(Cl)cc1`, for which the inhibition was -2.26% (inactive). Regarding `CN(C)/C=C1\N=C(c2ccccc2)OC1=O`, the inhibition is 8.41% (inactive). To `CC(=O)Oc1ccc2c(=O)c(Oc3ccccc3)c(C)oc2c1OC(C)=O` belongs -17.4% (inactive); to `COc1ccc(-c2[nH]ncc2CNC(C)Cc2cccc(C)n2)cc1F` (configuration not stated), 0.91% (inactive). To `Cc1ccc(CCN2CC(C(=O)NCCCN(C)Cc3ccccc3)CC2=O)cc1` (configuration not stated) belongs 2.65% (inactive); to `CCOc1ccc(CCN2C(=O)C(=O)N([C@H](CCCN(C)Cc3ccccc3)CNCc3ccccc3)C[C@@H]2C(C)C)cc1`, -12.7% (inactive). To `COc1ccc(CNC(=O)[C@@H]2CC=C[C@@H]3CCN(Cc4ccc(Cl)c(Cl)c4)C(=O)[C@@H]32)cc1` belongs 6.56% (inactive); to `O=C1NC[C@H](c2ccccc2)N(CCc2cccc(F)c2)C1=O`, -4.05% (inactive); to `Cc1cc(C)nc(NS(=O)(=O)c2ccc(NC(=O)c3ccco3)cc2)n1`, 3.55% (inactive). Turning to `O=C(Nc1ccc(Cl)cc1)OCc1cn(-c2ccc(Cl)cc2)nn1`, the inhibition is -0.6% (inactive).

With `O=C(CCN1CCCCC1)N/N=C/c1c[nH]c2ccccc12`, the inhibition was -4.97% (inactive).

Take `Cc1ccc(C)c(N(C(=O)CS(=O)CC(=O)Nc2ccc3c(c2)OCO3)C(C)C(=O)NC2CCCC2)c1` (configuration not stated): the inhibition is -13.4% (inactive).

On to `CC1(C)CC(=O)C(C=Nc2ccc(O)cc2)=C(O)C1`, for which the inhibition was 1.61% (inactive). To `CC1(C)CC(=O)C(C=Nc2ccc(N)cc2)=C(O)C1` belongs 0.045% (inactive). To `O=C(O)c1c2c(nc3ccc(Cl)cc13)CCC2` belongs -3.42% (inactive); to `COCCNC(=O)CSc1c2c(nc3ccc(Cl)cc13)CCCC2`, 0.54% (inactive); to `Oc1ccc(-n2cnnn2)cc1`, -8.59% (inactive). As to `CCc1nccn1-c1cc(C(C)(C)C)nc2c(-c3ccc(Cl)cc3)cnn12`, the inhibition is 3.22% (inactive). On to `Cc1cc(-c2ccccc2)n2ncc(-c3ccccc3)c2n1`, for which the inhibition was 7.91% (inactive). With `Cc1cc(N)n2ncc(-c3ccccc3)c2n1` the figure was 8.61% (inactive); with `Cc1nccn1-c1cc(C(C)(C)C)nc2c(-c3ccccc3)cnn12`, 2.7% (inactive); with `CC(=O)Nc1ccc(Nc2cc(C)nc3c(-c4ccccc4)cnn23)cc1`, 72.8% (inactive).

Regarding `Cc1cc(NCCN2CCOCC2)n2ncc(-c3ccccc3)c2n1`, the inhibition is 8.29% (inactive). In the case of `O=C(COc1ccccc1)N1c2ccccc2Sc2ccccc21`, the inhibition was -4.38% (inactive). Turning to `O=C(O)c1ccccc1SCC(=O)N1CCOCC1`, the inhibition is 7.09% (inactive). As for `CCOc1cccc2sc(Cl)nc12`, the inhibition is -8.06% (inactive).

Regarding `CSC(=Nc1ccccc1)c1c(O)n(C)c(=O)n(C)c1=O`, the inhibition is -1.82% (inactive). Regarding `CN=C(SCc1ccccc1)c1c(O)n(C)c(=O)n(C)c1=O`, the inhibition was -0.87% (inactive). Turning to `C=CCN=C(SCC(=O)c1ccc(Cl)cc1)c1c(O)n(C)c(=O)n(C)c1=O`, the inhibition is 1.31% (inactive). Take `CN=C(SCc1cc2c(cc1Cl)OCO2)c1c(O)n(C)c(=O)n(C)c1=O`: the inhibition is -0.46% (inactive). With `CCNC(=O)CC1S/C(=N/N=C(\C)c2ccccc2)NC1=O` (configuration not stated) the figure was 2.78% (inactive); with `O=C(CNC(=O)c1cccs1)c1ccc(F)cc1`, 4.53% (inactive). To `CCN(CC)S(=O)(=O)c1ccc(C(=O)OCC(=O)Nc2sc3c(c2C#N)CCCCC3)cc1` belongs 6.83% (inactive); to `COc1ccc(-c2ccc(OC)cc2)cc1`, -6.18% (inactive); to `COc1ccc(-c2cc(-c3ccccc3)[n+](C)c(-c3ccccc3)c2)cc1`, 2.49% (inactive). To `CCC(=O)Nc1cccc(C(=O)/C=C/c2cccs2)c1` belongs 31.2% (inactive); to `CC(=O)Nc1cccc(C(=O)/C=C/c2ccc[nH]2)c1`, -13.8% (inactive); to `CC(=O)Nc1cccc(C(=O)/C=C/c2ccc(N(C)C)cc2)c1`, 8.2% (inactive). For the compound `CC(=O)Nc1cccc(C(=O)/C=C/c2ccc(F)cc2)c1`, the inhibition is 16.5% (inactive).

For the compound `CCC(=O)Nc1cccc(C(=O)c2ccccc2)c1`, the inhibition was 25.8% (inactive). Regarding `CC(=O)Nc1cccc(C(=O)/C=C/c2ccc(/C=C/C(=O)c3cccc(NC(C)=O)c3)cc2)c1`, the inhibition is 2.15% (inactive).

As to `CC(C)CN1C(=O)C(NC(=O)C2CC2)(C(F)(F)F)C2=C1CC(C)(C)CC2=O` (configuration not stated), the inhibition was -4.55% (inactive).

Take `COc1ccc(-n2c(SCC(=O)N/N=C/c3ccccc3OCC(=O)O)nc3ccccc3c2=O)cc1`: the inhibition was -3.87% (inactive). For the compound `COc1ccc(-c2cc(C(=O)OCC(=O)N(C)C)c3ccccc3n2)cc1`, the inhibition is -8.2% (inactive).

Regarding `N#CCCN/N=C(\Cc1nc2ccccc2[nH]1)c1ccccc1`, the inhibition is -0.45% (inactive). To `COc1cc(C(C)=O)ccc1COc1ccc(C(=O)OCC(=O)NC2CCS(=O)(=O)C2)cc1OC` (configuration not stated) belongs 1.52% (inactive); to `O=C(O)CCn1cc(/C=C\C(=O)c2ccc(Cl)cc2)c(-c2cccc(Br)c2)n1`, -1.2% (inactive); to `CCN(CC)CCCNc1cc(C)nc2cc(-c3cccs3)nn12`, -2.4% (inactive). Take `CC(Oc1ccc(Cl)cc1Cl)c1nc(-c2ccc(NC(=O)c3cccnc3)cc2)no1` (configuration not stated): the inhibition was 76.2% (inactive). To `CC(Oc1ccc(Cl)cc1Cl)c1nc(-c2ccc(NC(=O)c3ccccn3)cc2)no1` (configuration not stated) belongs -3.67% (inactive); to `CCCOc1ccc(-c2nc(OC)c3ccccc3n2)cc1`, 77% (inactive); to `O=C(/C=C/c1ccc(Br)cc1)c1ccc(NC(=O)c2ccco2)cc1`, 10.8% (inactive).

In the case of `Nc1ccc(/C=C/C(=O)c2ccco2)cc1`, the inhibition was 78.3% (inactive). As to `S=c1[nH]c2ccccc2[nH]1`, the inhibition is -2.67% (inactive). With `S=c1[nH]c2cc3ccccc3cc2[nH]1` the figure was 73.9% (inactive) and 72.9% (inactive). With `O=C(Cc1ccc(S(=O)(=O)N2CCCC2)s1)Nc1nc2c(s1)CCCC2` the figure was 1.89% (inactive).
